The term AC50 denotes the midpoint of the concentration-response curve, whichever way the signal moves.

The target in assay [1] is Cellular tumor antigen p53 (Homo sapiens) (UniProt P04637). The assay is described as follows: TOX21_p53_BLA_p3_ratio: Tox21 HCT-116 p53 Agonism Beta-lactamase Assay, Ratio, Phase 3 (AID 2283596). The essentials:
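HCT116 p53-bla cells (4000/well) given compound in DMSO (217-fold dilution) after 5 h, incubated 16 h at 37C. CCF4-AM substrate 2 h at room temperature; 460/530 nm emission ratio, gain fitted against DMSO.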

Assay [2] has the same target. The assay can be described thus: TOX21_p53_BLA_p5_ratio: Tox21 HCT-116 p53 Agonism Beta-lactamase Assay, Ratio, Phase 5 (AID 2283599). Summed up: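 Beta-lactamase reporter ratio (blue 460 nm over green 530 nm, 405 nm excitation) after 2 h CCF4-AM loading, in HCT-116 cells exposed 16 h at 37 C to compounds pinned at 217-fold dilution. Increases relative to DMSO baseline scored.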

The target is the same in assay [3]. The assay is described as follows: TOX21_p53_BLA_p4_ratio: Tox21 HCT-116 p53 Agonism Beta-lactamase Assay, Ratio, Phase 4 (AID 2283601). Summed up:
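Signal is the blue/green (460nm/530nm) ratio of cleaved versus uncleaved CCF4-AM substrate, read after 2 h substrate loading. Cells were HCT116 carrying the p53-responsive beta-lactamase reporter, dosed 16 h at 37C, 5% CO2; CellTiter-Glo measured in parallel.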

Assay [4] is described as follows: TOX21_p53_BLA_p5_viability: Viability Assessment in the Tox21 HCT-116 p53 Agonism Beta-lactamase Assay, Phase 5 (AID 2283600). Summed up:
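Counter-readout for cytotoxicity: ATP-dependent luminescence from CellTiter-Glo, read in the beta-lactamase wells after 30 min at RT, following a 16 h compound exposure at 37C.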

Assay [5] has as its target PGR (gene 5241) (UniProt P06401). The assay is described as follows: TOX21_PR_BLA_Followup_Antagonist_ratio: Tox21 HEK293 Progesterone Receptor (PR) Antagonism Beta-lactamase Follow-Up Assay, Ratio (AID 2283934). Summed up:
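PR-UAS-bla HEK293T cells, 3,000/well in 2% charcoal-stripped FBS, given compound plus 1nM R5020 agonist for 16 hr at 37C. Beta-lactamase FRET substrate 2 hours, ratio cleaved/uncleaved fluorescence; viability by CellTiter-Glo in same wells.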

Assay [6] has the same target. The assay is described as follows: TOX21_PR_LUC_Followup_Agonist: Tox21 HEK293 Progesterone Receptor (PR) Agonism Luciferase Follow-Up Assay (AID 2283937; active = hit-call score of the fitted dose curve at least 0.9, where 1 is the maximum; inactive = score below 0.9). The essentials:
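HEK293-PR-A-luc cells, conditioned 5 days in 10% charcoal-stripped FBS medium, seeded 3,000/well for 5 h, then compound-treated 16 h at 37C. ONE-Glo luminescence read after 30 min at room temperature; gain of signal versus DMSO.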

For assay [7] the target is unchanged. The assay can be described thus: TOX21_PR_LUC_Followup_Antagonist: Tox21 HEK293 Progesterone Receptor (PR) Antagonism Luciferase Follow-Up Assay (AID 2283938).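 Note: curve fitted upward as signal gain over DMSO baseline despite antagonist label.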 The essentials:
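A follow-up to the PR bla screen using HEK293-PR-A-luc cells, multiplexed with cell viability to flag cytotoxicity. Reporter luminescence after 16 h compound exposure was analysed relative to DMSO.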

The nature of assay [8]: TOX21_p53_BLA_p4_viability: Viability Assessment in the Tox21 HCT-116 p53 Agonism Beta-lactamase Assay, Phase 4 (AID 2283597).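 Note: hits lower the luminescence signal meaning cytotoxicity.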 The essentials: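 Compound exposure of HCT116 cells lasts 16 h at 37C, 5% CO2, with DMSO stocks diluted 217-fold. Cellular ATP is then quantified by CellTiter-Glo luminescence after 30 min at room temperature.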
Assay [9] in a line: TOX21_PR_BLA_Followup_Agonist_viability: Viability Assessment in the Tox21 HEK293 Progesterone Receptor (PR) Agonism Beta-lactamase Follow-Up Assay (AID 2283935).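 Note: signal loss means lower viability so actives are cytotoxic.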 The essentials:
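PR-UAS-bla HEK293T cells in 2% charcoal-stripped FBS medium, plated 6 hr before compound addition, exposed 16 hr at 37C. Viability read by CellTiter-Glo ATP luminescence after 30 min at room temperature, in the same wells as the beta-lactamase readout.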

Assay [10] in a line: TOX21_PR_LUC_Followup_Antagonist_viability: Viability Assessment in the Tox21 HEK293 Progesterone Receptor (PR) Antagonism Luciferase Follow-Up Assay (AID 2283940). The essentials:
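HEK293-PR-A-luc cells kept in charcoal-stripped FBS medium were plated 5 h before compound addition, then exposed 16 h at 37C; viability read as cellular ATP by luciferase luminescence, loss of signal indicating cytotoxicity.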

A short description of assay [11]: TOX21_PR_LUC_Followup_Agonist_viability: Viability Assessment in the Tox21 HEK293 Progesterone Receptor (PR) Agonism Luciferase Follow-Up Assay (AID 2283941).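 Note: loss of signal means cytotoxicity so actives lower viability.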 The essentials: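 HEK293-PR-A-luc cells, kept in 10% charcoal-stripped FBS medium, were treated with compounds for 16 h at 37C. Viability read as cellular ATP by luciferase-coupled luminescence; loss of signal indicates cytotoxicity.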

SMILES strings stand for the structures. Records with an inconclusive call do not appear. Calls of active or inactive are those of the source. Rule for the calls, unless noted: active = hit-call score of the fitted dose curve at least 0.9, where 1 is the maximum; inconclusive = response in the unintended direction; inactive = score below 0.9. Where a SMILES comes first, the peptide text is derived from it. Bridges are numbered along the chain shown (N, C = ends). [ ]: non-standard residue; d: D form. hArg = N=C(N)NCCCC[C@H](N)C(=O)O; Mpa = O=C(O)CCS

Chain of Cellular tumor antigen p53 (Homo sapiens) (P04637 whole entry, looked up): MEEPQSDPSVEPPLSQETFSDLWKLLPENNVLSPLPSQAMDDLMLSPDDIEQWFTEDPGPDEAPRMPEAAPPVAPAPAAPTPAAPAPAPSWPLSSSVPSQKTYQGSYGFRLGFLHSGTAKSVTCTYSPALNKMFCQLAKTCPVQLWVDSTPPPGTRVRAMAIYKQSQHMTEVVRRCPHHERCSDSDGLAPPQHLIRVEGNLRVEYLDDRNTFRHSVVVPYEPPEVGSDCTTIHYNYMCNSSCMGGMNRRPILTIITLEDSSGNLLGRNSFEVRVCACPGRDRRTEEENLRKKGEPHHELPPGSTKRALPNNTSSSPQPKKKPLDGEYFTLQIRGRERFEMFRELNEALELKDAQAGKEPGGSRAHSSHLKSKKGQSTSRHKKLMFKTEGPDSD
Chain of PGR (gene 5241) (P06401 whole entry, looked up): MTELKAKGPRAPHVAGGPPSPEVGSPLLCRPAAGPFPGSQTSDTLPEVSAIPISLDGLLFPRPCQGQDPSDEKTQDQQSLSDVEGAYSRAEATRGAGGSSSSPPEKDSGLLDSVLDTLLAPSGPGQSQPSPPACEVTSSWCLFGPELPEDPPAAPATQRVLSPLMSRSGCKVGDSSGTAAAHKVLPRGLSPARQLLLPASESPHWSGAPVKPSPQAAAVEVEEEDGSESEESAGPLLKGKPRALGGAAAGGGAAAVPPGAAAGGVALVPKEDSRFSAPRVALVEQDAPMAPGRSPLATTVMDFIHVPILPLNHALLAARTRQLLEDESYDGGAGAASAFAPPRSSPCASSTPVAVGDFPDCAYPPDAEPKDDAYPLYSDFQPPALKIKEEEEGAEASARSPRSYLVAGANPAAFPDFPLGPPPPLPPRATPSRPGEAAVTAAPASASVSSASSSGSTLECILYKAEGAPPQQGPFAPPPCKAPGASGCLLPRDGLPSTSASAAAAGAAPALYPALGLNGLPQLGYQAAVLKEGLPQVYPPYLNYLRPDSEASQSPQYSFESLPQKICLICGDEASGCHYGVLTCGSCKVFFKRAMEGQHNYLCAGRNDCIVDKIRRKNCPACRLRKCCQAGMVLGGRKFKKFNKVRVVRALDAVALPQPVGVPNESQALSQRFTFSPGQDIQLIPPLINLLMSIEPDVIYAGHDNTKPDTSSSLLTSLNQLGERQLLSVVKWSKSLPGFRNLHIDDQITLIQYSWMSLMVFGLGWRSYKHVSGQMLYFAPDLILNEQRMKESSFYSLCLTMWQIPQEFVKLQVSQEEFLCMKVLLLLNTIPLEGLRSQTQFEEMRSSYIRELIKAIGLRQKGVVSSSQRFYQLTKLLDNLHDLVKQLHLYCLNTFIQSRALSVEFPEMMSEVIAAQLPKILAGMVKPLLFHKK

Regarding `FC1(F)C(F)(F)C(F)(F)C2(F)C(F)(F)C(F)(F)C(F)(F)C(F)(F)C2(F)C1(F)F` (configuration not stated), the outcome in [1], in assay [2] and in assay [3] was inactive.
For `O=C(CO)[C@@H](O)[C@H](O)[C@@H](O)CO`, the result in [1] and in [4] was inactive.
As for `Cc1ccc(N)cc1[N+](=O)[O-]`, the outcome in assay [1] and in assay [3] was inactive.
As to `O=C(COCCOCCOCC(=O)Nc1c(I)cc(I)c(C(=O)O)c1I)Nc1c(I)cc(I)c(C(=O)O)c1I`, the outcome in [1] and in assay [4] was inactive.
Take `CCOc1ccc2ccccc2c1C(=O)N[C@@H]1C(=O)N2[C@@H]1SC(C)(C)[C@@H]2C(=O)O`: the result in assay [1] and in assay [3] was inactive.
`C=CC(=O)OCCOCCOC(=O)C=C`: the outcome in [1], in assay [2] and in assay [3] was inactive.
Regarding `O=C(O)Cc1csc(-c2ccc(Cl)cc2)n1`, the result in [1], in [2] and in assay [3] was inactive.
Turning to `NC(=O)[C@@H]1CSSCCC(=O)N[C@@H](CCCCN=C(N)N)C(=O)NCC(=O)N[C@@H](CC(=O)O)C(=O)N[C@H](Cc2c[nH]c3ccccc23)C(=O)N2CCC[C@H]2C(=O)N1` ([Mpa][hArg]GD[dW]PC-NH2; disulfide 1-7), the outcome in assay [1], in assay [2] and in assay [3] was inactive.
In the case of `CN(C)CCN(Cc1ccc(Cl)cc1)c1ccccn1`, the result in assay [1], in [2] and in assay [3] was inactive.
`CC(=O)N[C@@H](CC(=O)N[C@@H](CCC(=O)O)C(=O)O)C(=O)O`: the result in [1], in assay [4] and in assay [3] was inactive.
In the case of `O=C(O)[C@H](O)c1ccccc1`, the outcome in assay [1], in assay [2] and in assay [3] was inactive.
`OCC1(CO)COC(C(Cl)(Cl)Cl)OC1`: the outcome in [1], in assay [2] and in [3] was inactive.
Take `C[C@H](O)C(=O)Nc1c(I)c(C(=O)NC(CO)CO)c(I)c(C(=O)NC(CO)CO)c1I`: the result in assay [1], in assay [4] and in [3] was inactive.
As for `NC[C@H]1O[C@H](O[C@H]2[C@H](O)[C@@H](O[C@H]3O[C@H](CO)[C@@H](O)[C@H](N)[C@H]3O)[C@H](N)C[C@@H]2N)[C@H](N)[C@@H](O)[C@@H]1O`, the outcome in assay [1], in assay [2] and in assay [3] was inactive.
With `CCOC(=O)C1=C(C)NC(C)=C(C(=O)OC)C1c1cccc(Cl)c1Cl` (configuration not stated), the outcome (in assay [1]; in assay [2]; in assay [3]; with PGR (gene 5241) [6]) was inactive. Besides, the AC50 with PGR (gene 5241) [5] is 14.7 µM (active); with PGR (gene 5241) [7], 13.4 µM (active).
Consider `CCc1c(C)[nH]c2c1C(=O)C(CN1CCOCC1)CC2` (configuration not stated), for which the outcome in assay [1], in assay [2] and in assay [3] was inactive.
Consider `CC(C)CCC[C@@H](C)[C@H]1CC(=O)C2=C3CC[C@H]4C[C@@H](O)CC[C@]4(C)[C@H]3CC[C@@]21C`, for which the result in assay [1], in assay [2], in assay [4] and in [3] was inactive.
Consider `O=C1C(CCS(=O)c2ccccc2)C(=O)N(c2ccccc2)N1c1ccccc1` (configuration not stated), for which the result in assay [1] and in assay [3] was inactive.
Turning to `CN1CCN(CCC(=O)N2c3ccccc3Sc3ccc(C(F)(F)F)cc32)CC1`, the result in assay [1] and in assay [3] was inactive.
For the compound `CCOc1cc(N)c(Cl)cc1C(=O)NCC1CN(Cc2ccc(F)cc2)CCO1` (configuration not stated), the result in assay [1], in assay [4] and in assay [3] was inactive.
Turning to `Cl/C(=C\n1cncn1)c1ccc(Cl)cc1Cl`, the call (in assay [8]; in assay [2]; in assay [4]; in [3]; with PGR (gene 5241) [5]; in assay [9]) was inactive. Besides, the outcome (in the assay with PGR (gene 5241) [7]; in assay [10]; in assay [11]) was inactive.
With `Oc1cc(O)cc(O)c1`, the outcome in assay [8] and in assay [2] was inactive.
Regarding `CC(C)N(C)C`, the result in assay [2] was inactive.
On to `Cn1nnnc1SCC1=C(C(=O)O)N2C(=O)[C@@H](NC(=O)[C@H](O)c3ccccc3)[C@H]2SC1`, for which the result in assay [8], in assay [2], in assay [4] and in assay [3] was inactive.
For the compound `C=CCc1cc(OC)c(O)c(C(=O)NCCO)c1`, the result in assay [8] and in assay [3] was inactive.
For `CC(CN1c2ccccc2Sc2ccc(S(=O)(=O)N(C)C)cc21)N(C)C` (configuration not stated), the call in [8] and in [3] was inactive.
Regarding `O=C(O)C=Cc1ccc(C=CC(=O)O)cc1`, the compound was classed as inactive in assay [8].
On to `NC(=O)[C@@H]1C[C@]2(NC(=O)NC2=O)c2cc(F)ccc2O1`, for which the result in assay [8], in assay [2], in assay [4] and in assay [3] was inactive.
With `CS(=O)(=O)NC(=O)CCC/C=C\C[C@H]1C(=O)C[C@@H](O)[C@@H]1/C=C/[C@H](O)COc1ccccc1`, the call in assay [8] and in assay [2] was inactive.
`O=C(O)c1cc(O)c2c(c1)[O][Bi][O]2`: in [8], the compound was called inactive.
Take `COc1ccc(CCNCC(O)COc2cccc(C)c2)cc1OC` (configuration not stated): in [8], the compound was called inactive.

These data come from PubChem BioAssay (EPA / NIEHS).
